# Several values for one entry are separate records, joined by “and”; a condition that tells them apart may be missing. Equal values may be shown once. About 2,000 (36%) of roughly 5,500 compounds were called active. Not shown: some 18% with an inconclusive outcome. Rule as the data show it: active = normalized growth mostly below about 0.91 (no sharp cut-off); inconclusive = no clear call, values can overlap the other calls; inactive = mostly above about 0.92. The list shows a part of the results.
# Assay: chemical genetic growth profiling, strain panel (AID 1159580);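 also: tested at 20 µM; growth read once vehicle control cultures reached saturation at 30 °C; 1 = growth at the plate median or of vehicle wells; lower values mean less growth of the strain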
# Conditions: S. cerevisiae deletion strains, growth OD
compound,measurement,setting,value
CCC(=O)O[C@H]1[C@H](O[C@@H]2[C@@H](C)[C@H](O[C@H]3C[C@@](C)(OC)[C@@H](O)[C@H](C)O3)[C@@H](C)C(=O)O[C@H](CC)[C@@](C)(O)[C@H](O)[C@@H](C)C(=O)[C@H](C)C[C@@]2(C)O)O[C@H](C)C[C@@H]1N(C)C,normalized growth,"locus YAL013W, strain DEP1, stronger effect = lower value",0.996 (inactive)
same,normalized growth,"locus YAL021C, strain ccr4, stronger effect = lower value",0.958 (inactive)
same,normalized growth,"locus YAL026C, strain drs2, stronger effect = lower value",0.942 (inactive)
same,normalized growth,"locus YAL030W, strain snc1, stronger effect = lower value",0.984 (inactive)
same,normalized growth,"locus YBL061C, strain skt5, stronger effect = lower value",0.973 (inactive)
same,normalized growth,"locus YBR009C, strain hhf1, stronger effect = lower value",0.797 (active)
same,normalized growth,"locus YBR021W, strain FUR4, stronger effect = lower value",0.232 (active)
same,normalized growth,"locus YBR023C, strain chs3, stronger effect = lower value",0.894 (active)
same,normalized growth,"locus YBR171W, strain sec66, stronger effect = lower value",1.01 (inactive)
same,normalized growth,"locus YBR229C, strain ROT2, stronger effect = lower value",1.02 (inactive)
same,normalized growth,"locus YBR231C, strain swc5, stronger effect = lower value",0.836 (active)
same,normalized growth,"locus YBR279W, strain paf1, stronger effect = lower value",0.911 (active)
same,normalized growth,"locus YCL011C, strain gbp2, stronger effect = lower value",0.823 (active)
same,normalized growth,"locus YCL016C, strain dcc1, stronger effect = lower value",0.912 (active)
same,normalized growth,"locus YCL029C, strain bik1, stronger effect = lower value",0.988 (inactive)
same,normalized growth,"locus YCL061C, strain MRC1, stronger effect = lower value",0.949 (inactive)
same,normalized growth,"locus YCL069W, strain vba3, stronger effect = lower value",0.899 (active)
same,normalized growth,"locus YCR088W, strain abp1, stronger effect = lower value",1.02 (inactive)
same,normalized growth,"locus YDL005C, strain med2, stronger effect = lower value",0.984 (inactive)
same,normalized growth,"locus YDL035C, strain GPR1, stronger effect = lower value",0.915 (inactive)
same,normalized growth,"locus YDL040C, strain nat1, stronger effect = lower value",1.01 (inactive)
same,normalized growth,"locus YDL074C, strain BRE1, stronger effect = lower value",0.809 (inactive)
same,normalized growth,"locus YDL101C, strain DUN1, stronger effect = lower value",0.959 (inactive)
same,normalized growth,"locus YDL134C, strain PPH21, stronger effect = lower value",0.91 (inactive)
same,normalized growth,"locus YDL185W, strain tfp1, stronger effect = lower value",1.01 (inactive)
same,normalized growth,"locus YDL192W, strain arf1, stronger effect = lower value",1 (inactive)
same,normalized growth,"locus YDR001C, strain nth1, stronger effect = lower value",1.02 (inactive)
same,normalized growth,"locus YDR069C, strain doa4, stronger effect = lower value",1.04 (inactive)
same,normalized growth,"locus YDR101C, strain arx1, stronger effect = lower value",1 (inactive)
same,normalized growth,"locus YDR137W, strain rgp1, stronger effect = lower value",1.18 [resistant] (active)
same,normalized growth,"locus YDR159W, strain sac3, stronger effect = lower value",0.826 (active)
same,normalized growth,"locus YDR162C, strain NBP2, stronger effect = lower value",0.944 (inactive)
same,normalized growth,"locus YDR195W, strain ref2",1.22 [resistant] (active)
same,normalized growth,"locus YDR297W, strain sur2, stronger effect = lower value",0.942 (inactive)
same,normalized growth,"locus YDR318W, strain mcm21, stronger effect = lower value",0.99 (inactive)
same,normalized growth,"locus YDR334W, strain swr1, stronger effect = lower value",0.957 (inactive)
same,normalized growth,"locus YDR335W, strain msn5, stronger effect = lower value",0.877 (active)
same,normalized growth,"locus YDR388W, stronger effect = lower value",0.972 (inactive)
same,normalized growth,"locus YDR392W, strain spt3, stronger effect = lower value",0.292 (active)
same,normalized growth,"locus YDR502C, strain sam2, stronger effect = lower value",1.01 (inactive)
same,normalized growth,"locus YEL003W, strain gim4, stronger effect = lower value",0.862 (active)
same,normalized growth,"locus YEL037C, strain rad23, stronger effect = lower value",0.971 (inactive)
same,normalized growth,"locus YEL061C, strain CIN8 (second series), stronger effect = lower value",0.875 (active)
same,normalized growth,"locus YEL061C, strain CIN8, stronger effect = lower value",0.97 (inactive)
same,normalized growth,"locus YER015W, strain faa2, stronger effect = lower value",0.975 (inactive)
same,normalized growth,"locus YER016W, strain bim1, stronger effect = lower value",0.965 (inactive)
same,normalized growth,"locus YER110C, stronger effect = lower value",0.967 (inactive)
same,normalized growth,"locus YER111C, strain swi4, stronger effect = lower value",0.867 (active)
same,normalized growth,"locus YER155C, strain BEM2 (second series), stronger effect = lower value",0.32 (active)
same,normalized growth,"locus YER155C, strain BEM2, stronger effect = lower value",1.03 (inactive)
same,normalized growth,"locus YER167W, strain BCK2, stronger effect = lower value",0.971 (inactive)
same,normalized growth,"locus YFR010W, strain ubp6, stronger effect = lower value",0.911 (inactive)
same,normalized growth,"locus YGL078C, strain dbp3, stronger effect = lower value",0.995 (inactive)
same,normalized growth,"locus YGL086W, strain mad1, stronger effect = lower value",0.994 (inactive)
same,normalized growth,"locus YGL167C, strain pmr1, stronger effect = lower value",1 (inactive)
same,normalized growth,"locus YGL173C, strain kem1, stronger effect = lower value",0.938 (inactive)
same,normalized growth,"locus YGL227W, strain vid30, stronger effect = lower value",1.01 (inactive)
same,normalized growth,"locus YGL240W, strain doc1, stronger effect = lower value",0.731 (active)
same,normalized growth,"locus YGL248W, strain PDE1, stronger effect = lower value",0.918 (inactive)
same,normalized growth,"locus YGL253W, strain hxk2, stronger effect = lower value",0.671 (active)
same,normalized growth,"locus YGR078C, strain PAC10, stronger effect = lower value",0.797 (active)
same,normalized growth,"locus YGR135W, strain pre9, stronger effect = lower value",0.92 (inactive)
same,normalized growth,"locus YGR252W, strain gcn5, stronger effect = lower value",0.695 (active)
same,normalized growth,"locus YHR013C, strain ard1, stronger effect = lower value",0.722 (active)
same,normalized growth,"locus YHR027C, strain rpn1, stronger effect = lower value",1 (inactive)
same,normalized growth,"locus YHR030C, strain SLT2, stronger effect = lower value",1.02 (inactive) and 0.875 (inactive)
same,normalized growth,"locus YHR079C, strain IRE1 (second series), stronger effect = lower value",1.01 (inactive)
same,normalized growth,"locus YHR079C, strain IRE1, stronger effect = lower value",0.874 (inactive)
same,normalized growth,"locus YHR094C, strain hxt1, stronger effect = lower value",1.01 (inactive)
same,normalized growth,"locus YHR129C, strain ARP1, stronger effect = lower value",0.99 (inactive)
same,normalized growth,"locus YHR142W, strain chs7, stronger effect = lower value",0.7 (active)
same,normalized growth,"locus YHR200W, strain rpn10, stronger effect = lower value",1.01 (inactive)
same,normalized growth,"locus YIL066C, strain RNR3, stronger effect = lower value",0.8 (active)
same,normalized growth,"locus YIL073C, strain SPO22, stronger effect = lower value",1.05 (inactive)
same,normalized growth,"locus YIL125W, strain kgd1, stronger effect = lower value",1.02 (inactive)
same,normalized growth,"locus YIR030C, strain dcg1, stronger effect = lower value",1.02 (inactive)
same,normalized growth,"locus YJL092W, strain hpr5, stronger effect = lower value",1.01 (inactive)
same,normalized growth,"locus YJL095W, strain BCK1 (second series), stronger effect = lower value",0.993 (inactive)
same,normalized growth,"locus YJL095W, strain BCK1, stronger effect = lower value",0.975 (inactive) and 0.864 (active)
same,normalized growth,"locus YJL115W, strain asf1, stronger effect = lower value",1.03 (inactive)
same,normalized growth,"locus YJL129C, strain trk1, stronger effect = lower value",0.7 (active)
same,normalized growth,"locus YJL134W, strain LCB3, stronger effect = lower value",1.02 (inactive)
same,normalized growth,"locus YJL154C, strain vps35, stronger effect = lower value",1.01 (inactive)
same,normalized growth,"locus YJL164C, strain tpk1, stronger effect = lower value",0.832 (active)
same,normalized growth,"locus YJL166W, strain qcr8, stronger effect = lower value",0.813 (active)
same,normalized growth,"locus YJL168C, strain set2, stronger effect = lower value",1.01 (inactive)
same,normalized growth,"locus YJL187C, strain SWE1 (second series), stronger effect = lower value",0.967 (inactive)
same,normalized growth,"locus YJR043C, strain POL32, stronger effect = lower value",0.832 (active)
